Screening data (PubChem BioAssay)
USP30 inh: blocks human USP30 ubiquitin-rhodamine cleavage; Q70CQ3; purified USP30, Ub-rhodamine cleavage fluorescence; inhibition, % at 25 µM; hit rate 5.3% among 47,000
USP8 block: inhibitors of human USP8 deubiquitinase; P40818; purified USP8, Ub-rhodamine cleavage fluorescence, 30 min; inhibition, % at 20 µM; hit rate 4.2% among 47,000; AID 1645853
USP17 inh: inhibitors of human USP17 deubiquitinase; A8MUK1; purified USP17, Ub-rhodamine cleavage fluorescence, 3 h; inhibition, % at 50 µM; hit rate 6.5% among 47,000; AID 1645855
Target sequence (A8MUK1 whole entry, looked up): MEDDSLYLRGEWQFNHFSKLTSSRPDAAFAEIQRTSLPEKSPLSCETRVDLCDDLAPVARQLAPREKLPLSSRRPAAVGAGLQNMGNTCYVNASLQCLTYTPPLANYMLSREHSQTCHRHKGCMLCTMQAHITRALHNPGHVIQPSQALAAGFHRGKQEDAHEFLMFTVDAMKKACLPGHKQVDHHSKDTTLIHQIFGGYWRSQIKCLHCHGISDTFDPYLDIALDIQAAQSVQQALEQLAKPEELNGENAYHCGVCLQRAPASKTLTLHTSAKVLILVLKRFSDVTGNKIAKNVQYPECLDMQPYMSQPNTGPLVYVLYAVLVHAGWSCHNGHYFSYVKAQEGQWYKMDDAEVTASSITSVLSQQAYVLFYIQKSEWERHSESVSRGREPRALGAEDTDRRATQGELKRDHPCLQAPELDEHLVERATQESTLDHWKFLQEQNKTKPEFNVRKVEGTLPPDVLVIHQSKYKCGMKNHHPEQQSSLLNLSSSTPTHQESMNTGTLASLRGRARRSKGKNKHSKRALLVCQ
Numbers stand for hits; – = inactive; · = no result given. Rows were chosen to be rich in hits. Some 12% of all compounds tested hit in one or more screens of this group. Cut-off read from the data, not from the text of the source: active = inhibition above about 30%; inactive = the rest.

SMILES	USP30 inh	USP8 block	USP17 inh
Cc1ccc(-n2nnc(C(=O)NC3CCCC3)c2N)cc1	–	–	–
COc1cccc(OC2=C(Cl)C(=O)N(c3cccc(C)c3C)C2=O)c1	·	–	–
O=[N+]([O-])c1ccc(N2CCN(c3ncnc4c3[nH]c3ccc(F)cc34)CC2)cc1	–	–	65
O=C(NC1CCCC1)c1cccc(NC(=O)c2nsc3ccccc23)c1	·	–	31
Cc1ccc(NC(=O)Cn2c(=O)n(-c3ccc(CC(=O)NCc4ccco4)cc3)c(=O)c3sccc32)c(C)c1	·	–	69.3
CCC(=O)c1ccc(OCC(=O)Nc2ccc(C#N)cc2)cc1	–	–	47
COc1cc2c(cc1OC)-c1cc(N3CCC4(CC3)OCCO4)nc(=O)n1CC2	–	–	–
Cc1csc(SCc2cc(=O)c(OC(=O)c3cccc(F)c3)co2)n1	–	61	–
O=C(COc1ccc2c3c(c(=O)oc2c1)CCC3)Nc1cccnc1	–	–	–
Nc1nc(-c2ccccn2)nc(N)c1Cc1ccccc1F	–	–	–
c1cncc(-c2cnc3sc(NCC4CCOCC4)nn23)c1	–	–	–
Cc1ccc2cc(-c3noc(-c4cccnc4)n3)c(=O)[nH]c2c1	–	–	–
Cn1nc(C(=O)N2CCCC2)c2c1CCN(C(=O)CCC(=O)NCc1cccc(F)c1)C2	–	–	·
c1ccc(CCNc2nc(-c3ccccc3)no2)cc1	–	–	–
O=C(Nc1cccc(N2CCCC2=O)c1)c1cccc2cccnc12	–	–	55.6
CCCCSc1nc(NCCO)c2c3c(sc2n1)COC(C)(C)C3	–	–	–
Cn1c(=O)c2c(nc(SCc3nnc(-c4ccccc4)o3)n2Cc2ccc(F)cc2)n(C)c1=O	62.7	–	59.1
CC(=O)c1ccc(N2CCN(CC(=O)Nc3ccc4c(c3)OCO4)CC2)cc1	–	–	–
CCCc1nc2sc3c(NCCC(C)C)ncnc3c2c2c1CCC2	–	–	–
Cc1nc2nc(C(c3ccccc3)c3ccccc3)[nH]n2c(=O)c1Cc1ccccc1	–	–	45
O=C(CCn1c(=O)c2ccccc2n(CC(=O)Nc2ccc(F)cc2F)c1=O)NCCc1ccccc1	–	–	–
COc1ccc2c(c1)C[C@@H](c1cccnc1)N[C@H]2c1cccnc1	–	41	–
CC(C)OCCCn1c(=O)c2ccccc2n2c(CCC(=O)NCc3ccccn3)nnc12	–	–	–
O=C(NC1CCCc2ccccc21)c1cnn(-c2ccccc2)c1-n1cccc1 (configuration not stated)	32	–	–
COc1ccc(/C=C/C(=O)N(Cc2ccc(F)cc2)C2CCS(=O)(=O)C2)cc1 (configuration not stated)	–	–	–
SMILES	USP30 inh	USP8 block	USP17 inh
Cc1cc(NCC(=O)Nc2cccc(F)c2)n2nc(-c3cccnc3)nc2n1	–	–	–
O=C(CSc1nnc2ccc(-c3ccccn3)nn12)c1ccc(F)cc1	–	–	–
Cc1ccc(CCNC(=O)c2cc(OCc3ccc(C)cc3)nc3ccccc23)cc1	–	–	–
O=C(NCc1cccc(Cl)c1)c1cnn(-c2ccc(Cl)cc2)c1C1CCNCC1	–	–	–
CCN(Cc1ccccc1)S(=O)(=O)c1ccc(C(=O)Nc2sccc2C(N)=O)cc1	·	–	42.8
O=C(CSc1nc2ccccc2[nH]1)N1CCN(c2ccc(F)cc2)CC1	–	–	–
O=C(Cn1cnc(-c2noc(-c3ccncc3)n2)c1)N1CCN(c2ccccc2F)CC1	52	–	–
O=C(CN1C(=O)c2cccc3cccc1c23)NCCSCc1ccc(Cl)c(Cl)c1	–	52.6	–
O=C(NCc1ccc(-c2nc3cnccc3o2)cc1)c1ccccc1F	–	–	67.7
CC(=O)Nc1cccc(Nc2nnc(-n3nc(C)cc3C)c3ccccc23)c1	–	–	–
Cc1cccc(C)c1NC(=O)C(c1ccccc1)N(Cc1ccccc1)C(=O)C1CCC(=O)N1 (configuration not stated)	–	–	–
c1cnc(-c2n[nH]c(C3CCN(C4CCNC4)CC3)n2)cn1 (configuration not stated)	–	–	53.7
COc1cccc(NC(=O)CC2C(=O)N(Cc3cccnc3)c3nc4ccccc4n32)c1 (configuration not stated)	–	–	–
CCOc1ccc(C(=O)OCC(=O)Nc2ccc3c(c2)OCCO3)cc1OC	–	–	–
COc1ccc(NC(=O)CN(C)c2nc(-c3cccnc3)nc3sc(C)c(C)c23)cc1	–	–	–
CC(=O)N1CCCC(c2cncc(N3CC4(CCCCC4)OC3=O)n2)C1 (configuration not stated)	–	–	–
Cc1ccc(C)c(NC(=O)NCCc2cn(C)c3ncccc23)c1	–	–	37
CCOC(=O)CNc1nc(N2CCCCC2)nc(N2CCCCC2)n1	–	–	–
CCn1c(=O)c2nscc2n(CC(=O)Nc2cccc(C)c2)c1=O	–	–	–
Cc1c(Cl)cccc1S(=O)(=O)Nc1ccc(Cn2cncn2)cc1	–	–	–
O=C(Cn1c(=O)n(CCC(=O)N2CC=C(c3ccccc3)CC2)c(=O)c2ccccc21)NCc1ccco1	–	51	63
COc1ccc(CCNCc2ccc(C(=O)O)s2)c(OC)c1	–	–	–
Cc1cc(=O)n2c(n1)NC(N1CCOCC1)=NC2c1ccccn1 (configuration not stated)	–	–	–
Cc1ccc(NC(=O)NC2CCc3ncc(C(F)(F)F)n3C2)cc1 (configuration not stated)	–	–	–
O=C(Cc1cccc(Cl)c1)Nc1cc(-c2ccccn2)no1	–	–	–
SMILES	USP30 inh	USP8 block	USP17 inh
O=S(=O)(c1ccc2c(c1)OCCO2)N(Cc1ccccc1)Cc1nnc(-c2ccccc2)o1	74.3	–	·
Cc1ccc(CNS(=O)(=O)c2c(C)[nH]c(C)c2-c2nc(C)no2)cc1	–	–	–
COc1ccc(-c2noc(NCCc3ccccc3)n2)cc1	–	–	37
CCc1noc(-c2ccn3c(CC(=O)Nc4ccccc4C)nnc3c2)n1	–	76	–
Cc1sc(NC(=O)c2ccc(S(=O)(=O)N(C)C)cc2)c(C(N)=O)c1C	–	–	·
COc1cc(NC(=O)C2C3C=CC(O3)C2C(=O)O)c(OC)cc1Cl (configuration not stated)	–	–	–
CCOc1ccccc1-c1noc(CCCC(=O)Nc2ccccc2)n1	–	–	–
O=[N+]([O-])c1ccc(N2CCCC2)c(CO)c1	–	–	–
Cc1nc(N2CCC(C)CC2)ncc1-c1cc(=O)[nH]c(N2c3ccccc3CC2C)n1 (configuration not stated)	–	44	–
COc1ccc(-c2csc(-c3nnn(-c4cc(OC)cc(OC)c4)c3N)n2)cc1	–	–	–
O=C(CSc1ncnc2c1oc1ccccc12)Nc1ccc(Cl)c(Cl)c1	·	–	–
Cc1ccc(Cl)c(-n2nnc(C(=O)Nc3ccccc3C#N)c2C)c1	30	–	56
